# Sm TGR block: inhibitors of Schistosoma mansoni thioredoxin glutathione reductase | Q962Y6 | purified TGR, DTNB reduction, TNB absorbance 405 nm | Potency, µM (titrated, usually from 114 µM), without a hit: top-dose activity change, negative = inhibition, most hits filed as inhibitors | 360,000 compounds, 3% hits | AID 485364; note: potency is the fitted concentration of half-maximal effect; % is set by controls: 0 for no effect and ±100 for the full control effect; nearly all actives have a fitted effect of over 60% in size
#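 TGR 20 nM + NADPH 100 uM (dispensed conc.), cpd preinc 15 min RT; start with NADPH (500 uM addition) then DTNB (15 mM addition). Kinetic TNB absorbance, 405 nm filter. Four-parameter Hill fit across titration.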
# Giardia FBPA inh: Giardia lamblia aldolase inhibition; purified Giardia FBPA; 290,000 compounds, 0.71% hits; A8B2U2; Potency, µM (top dose mostly 59.6 µM), for inactives: top-dose activity, negative = inhibition, most hits filed as inhibitors; note: potency is the fitted concentration of half-maximal effect; % is set by controls: 0 for no effect and ±100 for the full control effect; nearly all actives have a fitted effect of over 55% in size
#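 40 nM FBPA preincubated 10 min at RT with compound (up to 57.5 uM final), then substrate plus GAPDH/TPI/NAD/arsenate coupling and diaphorase/resazurin added. Fluorescence read after 20 min at RT, 525/598 nm.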
# TbPYK inhibitor: inhibitors of Trypanosoma brucei pyruvate kinase; Q57TT1; TbPYK enzyme, Kinase-Glo Plus ATP luminescence, 45 min; Potency, µM (series often up to 76.8 µM), for inactives: top-dose activity, negative = inhibition, actives largely listed as inhibitors; 410,000 compounds, 0.12% hits; note: potency is the fitted concentration of half-maximal effect; % is set by controls: 0 for no effect and ±100 for the full control effect; nearly all actives have a fitted effect of over 50% in size
#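 ADP (130 uM final) triggers the TbPYK reaction after compound addition; incubation is 45 min at room temperature. Kinase-Glo Plus is then added and luminescence imaged. Normalized data are fitted to concentration-effect curves.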
# LmPK inh: blocks Leishmania mexicana pyruvate kinase activity | AID 1721 | Q27686 | Potency, µM (top dose mostly 57.5 µM), for inactives: at the highest dose activity change, negative = inhibition, most hits filed as inhibitors | purified LmPK, Kinase-Glo ATP luminescence, 1 h | 290,000 compounds, 0.37% hits; note: potency is the fitted concentration of half-maximal effect; % is set by controls: 0 for no effect and ±100 for the full control effect
# Target sequence (Q27686 whole entry, looked up): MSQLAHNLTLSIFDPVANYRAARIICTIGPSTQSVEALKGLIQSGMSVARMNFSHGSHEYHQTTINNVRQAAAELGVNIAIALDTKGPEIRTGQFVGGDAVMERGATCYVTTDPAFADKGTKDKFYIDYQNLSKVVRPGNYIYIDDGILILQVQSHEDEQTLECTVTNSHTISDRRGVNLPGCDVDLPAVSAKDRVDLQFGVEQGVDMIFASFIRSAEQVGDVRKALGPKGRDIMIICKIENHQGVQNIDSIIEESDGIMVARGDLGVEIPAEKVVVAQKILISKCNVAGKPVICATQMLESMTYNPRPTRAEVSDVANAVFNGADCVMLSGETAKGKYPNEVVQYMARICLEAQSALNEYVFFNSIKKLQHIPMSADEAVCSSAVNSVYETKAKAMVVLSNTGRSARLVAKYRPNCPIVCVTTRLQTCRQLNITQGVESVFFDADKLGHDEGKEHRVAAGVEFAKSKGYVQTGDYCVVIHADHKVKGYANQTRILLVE
#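 Screened at intermediate enzyme activity to detect both inhibitors and activators: LmPK at 0.1 nM, with a 0.5 nM enzyme column as activation reference. PEP 0.5 mM, ADP 0.1 mM; ATP detected by luminescence after 1 h.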
# CHX counter: affects cycloheximide protein synthesis inhibition readout, counter-screen. cell reporter, cycloheximide protein synthesis inhibition counterscreen. max response, %. 300,000 compounds, 12% hits. AID 2314; in the data active = max response mostly above about 13%, no sharp cut-off; inactive = mostly below about 14%; note: read at 38.3 µM for the half of the compounds with a filed dose; 0% is about no effect
# Shiga toxin inh: blocks Shiga toxin action in Vero cells. AID 2315. inhibition, % at 38.7 µM. 290,000 compounds, 9.2% hits. Vero cells, Shiga toxin protein synthesis inhibition reporter; in the data active = inhibition mostly above about 28%, no sharp cut-off; inactive = mostly below about 43%; note: 0% is about no effect
# Active calls of the source: *; u = inconclusive; x = not tested or not shown; [ ] = another dose, or the depositor's remark. The full list was thinned out, with hits kept by preference. Unless noted, calls come from the whole dose curve; as a rule, active = well fitted curve in the direction sought with a large enough effect; inconclusive = small, poorly fitted or top-dose-only effect, or another doubt; inactive = no such curve, though single readings can be large; an effect the other way counts as inactive or inconclusive.
SMILES,Sm TGR block,Giardia FBPA inh,TbPYK inhibitor,LmPK inh,CHX counter,Shiga toxin inh
COc1cccc(C(=O)N(Cc2nc(-c3ccc(Cl)cc3)no2)C(C)C)c1OC,11%,x,1%,x,x,x
Cc1cccc(N2CCN(C(=O)CN3C(=O)COc4ccc(S(=O)(=O)N5CCCCCC5)cc43)CC2)c1C,-4%,x,2%,x,x,x
S=C(NCCC1=CCCCC1)NCc1ccco1,-14%,-5%,1%,1%,23*,47*
O=C(CSc1nnc(SCc2ccc(Cl)cc2)s1)N/N=C/c1ccc(Cl)cc1Cl,3%,2%,3%,0%,33*,55*
CCOc1ccc(N2C(=O)C3C(c4ccccc4F)NN(C(=O)c4ccc(C)cc4)C3C2=O)cc1 (stereo not drawn),50µM*,-4%,3%,1%,-2,11
CC(C)(C)OC(=O)N1CCC[C@H]1C(=O)N/N=C/c1ccc2nccnc2c1,3%,6%,0%,0%,17,-4
O=C(Cn1ncn2cccc2c1=O)NCc1cccc(Br)c1,8%,x,1%,x,x,x
COc1ccc(C(=O)Nc2cc(-c3nn4c(C)nnc4s3)ccc2C)cc1,5%,5%,0%,3%,-1,20
Cc1ccc2oc(-c3ccc(C)c(NC(=O)c4ccc(-c5ccccc5[N+](=O)[O-])o4)c3)nc2c1,6%,x,-3%,x,x,x
COc1ccc(NC(=O)CCC(=O)N2CCCC2)c([N+](=O)[O-])c1,3%,7%,0%,0%,-2,-6
O=C(CCc1nc2cccnc2n1Cc1cccs1)Nc1cccc(Cl)c1,-12%,x,0%,x,x,x
CN(C)c1ccc(-c2nc3cc(N)ccc3o2)cc1,4%,-9%,-1%,-24%,14*,38
CCn1c(=O)cc(SCC(=O)NCCc2cccc(C)c2)c2ccccc21,1%,x,1%,x,x,x
COc1ccc(CN(C(=O)c2ccco2)c2ccccc2)cc1,-6%,10%,-6%,4%,0,14
Cc1ccccc1-c1nnc(-c2ccccc2C)o1,-5%,-2%,-1%,-18%,23*,42*
O=C(Oc1ccc(-c2nnco2)cc1)N1CCCCC1,1%,0%,1%,1%,25*,35*
O=C(CSc1nc2ccc(Cl)cc2[nH]1)NCCc1ccc(Cl)cc1,-4%,-19%,27%,2%,37*,-13
CCOc1ccc(/C=N/NC(=O)CN2CCSCC2)cc1,-2%,-22%,-1%,4%,10,-7
CC1(C)OC(=O)C2=C(C[C@@H](CCC(F)(F)F)O[C@H]2c2ccc(F)cc2)O1,x,x,6%,x,x,x
COC(=O)c1ccc(CN2C(=O)NC3(CCCCC3)C2=O)cc1,2%,8%,2%,0%,119*,61*
CCCc1nn2cc(-c3ccc(C)c(C)c3)nc2s1,-9%,x,-5%,x,x,x
O=C(NNC(=S)NC(=O)c1cccs1)c1ccc(O)cc1,-19%,x,-14%,-2%,23,28*
Fc1ccc2nc(N3CCOCC3)sc2c1,2%,0%,3%,-11%[11.5 µM],35*,107*
O=C(/C=C/c1cccs1)NC(=S)Nc1ccccc1,x,-15%,4%,1%,32*,123*
FC(F)Oc1ccccc1/C=N/Nc1nc2ccccc2o1,-11%,-20%,-11%,-3%,44*,74*
SMILES,Sm TGR block,Giardia FBPA inh,TbPYK inhibitor,LmPK inh,CHX counter,Shiga toxin inh
Cc1cccc(N(C)C(=S)Oc2ccc3ccccc3c2)c1,9%,-23%,1%,3%,28*,49*
CCCn1c2ccccc2c2cnn(CC(=O)N3CCC(C)CC3)c(=O)c21,-2%,x,-5%,x,x,x
Cc1cc(S(=O)(=O)Nc2cc3c(cc2N2CCOCC2)n(C)c(=O)c(=O)n3C)ccc1F,-33%,x,-30%,x,x,x
C=CCn1c(COc2cccc(C)c2)nnc1SCn1nnc2ccccc2c1=O,-11%,-6%,-14%,2%,14*,29
O=C(O)CCC(=O)NC1CCCCC1,-4%,4%,2%,1%,-5,-10
O=C(NCc1ccc(F)cc1)c1ccc(CS(=O)(=O)Cc2ccc(F)cc2)o1,-18%,8%,2%,-1%,-2,8
COC(=O)CCCn1cc(CN2CC(N3CCN(CCN(C)C)CC3)CS2(=O)=O)nn1 (stereo not drawn),x,x,2%,x,x,x
O=C(/C=C/c1ccc(Cl)cc1Cl)NCc1ccncc1,34%,22%,-7%,3%,30*,58
O=C(CSc1nnc(-c2ccco2)o1)N1CCCCC1,0%,x,2%,-5%,25*,66*
COc1ccc(-c2csc(-n3ncc(C(=O)O)c3C(F)(F)F)n2)cc1,-5%,18%,0%,0%,74*,135*
CCSc1nc2ccccc2[nH]1,0%,-7%,-4%,-9%,4,8
COc1ccc(Nc2nc(N)nc(CCl)n2)cc1,35µM*,0%,0%,-14%,67*,78*
Cc1cc(N(CCCl)CCCl)ccc1/C=N/NC(=O)c1ccco1,-13%,-12%,1%,-3%,29*,75*
CN1c2ccccc2C(=O)N2CCc3c([nH]c4ccccc34)C21 (stereo not drawn),x,2%,x,x,1,23
CSc1cccc(NC(=O)COc2ccccc2)c1,-1%,-3%,u,1%,40*,61
CCN(CC)CCN1C(=O)C(=O)/C(=C(/O)c2ccc(OC(C)C)cc2)C1c1ccncc1 (stereo not drawn),-32%,6%,2%,5%,-1,-11
COc1cc(/C=N/NC(=S)NC2CC3CC2C2C=CCC32)ccc1O (stereo not drawn),8%,-9%,-5%,8%,34*,89
CC(=O)Oc1oc(-c2ccccc2)nc1/C=N/c1ccccn1,28µM*,5%,4%,u,47*,87*
Cc1nc(-c2ccc(C(=O)Nc3cccc(F)c3)cc2)cs1,3%,-6%,-14%,-16%,17*,18*
COc1cccc(CNC(=O)CN2C(=O)N(c3c(C)cccc3C)S(=O)(=O)c3ccccc32)c1OC,-2%,x,-10%,x,x,x
CCOC(=O)/C=C/C(=O)OCC(=O)Nc1c(Cl)cccc1Cl,20µM*,4%,7%,7%,11,7
COc1cccc(CNC(=O)Cn2c(=O)cc(C(F)(F)F)c3c(C)nn(C)c32)c1OC,0%,x,4%,x,x,x
O=C(c1ccco1)N1CCN(C(=O)c2ccc(Cn3cc(Br)cn3)o2)CC1,40µM*,-2%,-29%,1%,-3,-13
CC(C)c1ccc2oc(-c3ccc(NC(=O)c4cccc(Br)c4)cc3)nc2c1,0%,x,-6%,x,x,x

# Source: PubChem (National Center for Advancing Translational Sciences (NCATS))
